ATXN viability – cell viability loss in ATXN counter-screen. S2 cells (HEK-293 line with an ATXN2-luciferase reporter) viability, CellTiter-Fluor protease fluorescence, 24 h. Potency, µM (highest dose often 56.7 µM), usual class: cytotoxic. actives 0.49% (n = 400,000). AID 651635; further: nearly all actives have a fitted effect of over 40% in size
HT1080-NT tox – kills 2HG-producing HT-1080-NT fibrosarcoma cells; HT-1080-NT fibrosarcoma viability, CellTiter-Glo ATP luminescence, 48 h; Potency, µM (titrated, usually from 46.1 µM), inactives show top-dose activity, negative = less viability, hits mostly cytotoxic; actives 1.6% (n = 360,000); AID 686970;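 further: NT is the 2HG producing partner of a matched IDH1 knockdown line; 0% = DMSO-treated cells and -100% = media-only wells without cells; nearly all actives have a fitted effect of over 55% in size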
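Read-out is CellTiter-Glo luminescence after 10 minutes at room temperature, following 48 hours' compound treatment of HT-1080-NT cells (750 cells/well, RPMI, 5% FBS, 37 degrees C).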
ATXN2 expr inh – ATXN2 expression inhibition. HEK-293 ATXN2-luciferase reporter, luminescence, 24 h. Potency, µM (doses to about 57 µM), for the others: top-dose activity change, negative = inhibition, hits mostly inhibitors. actives 0.72% (n = 360,000); further: on the % scale 0 is the no-effect control and ±100 the full control effect; nearly all actives have a fitted effect of over 55% in size
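qHTS (up to 57 uM final) was run with 24 h compound exposure of reporter cells at 37 °C. Each well was multiplexed: SteadyGlo luminescence measured ATXN2-luciferase expression after a fluorogenic Gly-Phe-AFC viability readout (25 uM final).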
KB-V1 MDR tox – kills drug-selected multidrug resistant KB-V1 cells | KB-V1 MDR cells viability, CellTiter-Glo, 72 h | Potency, µM (highest dose often 46.1 µM), most hits filed as cytotoxic | actives 3.4% (n = 400,000) | AID 1347076; further: on the % scale 0 is the no-effect control and ±100 the full control effect; nearly all actives have a fitted effect of over 60% in size
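Cytotoxicity toward P-gp-expressing KB-V1 cells was determined as loss of CellTiter-Glo luminescence after 72 h at 37 degrees C. Compounds were tested in quantitative HTS format across a concentration range, with curves fitted to normalized data.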
HT1080 IDH1KD tx – kills HT-1080 cells with IDH1 knockdown; HT-1080 IDH1 knockdown viability, ATP luminescence, 48 h; Potency, µM (doses to about 46.1 µM), inactives show top-dose activity, negative = toxicity, usual class: cytotoxic; actives 2% (n = 360,000);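 further: 0% = DMSO wells and -100% = cell-free medium wells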
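Knockdown cells (IDH1KD HT-1080) received compounds 2 h after plating at 750 cells/well and were kept 48 h at 37 °C in 5% FBS RPMI. A CellTiter-Glo luminescence read gave % activity for curve fitting.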
KB-3-1 cytotox – KB-3-1 parental cell cytotoxicity. Potency, µM (series often up to 46.1 µM), usual class: cytotoxic. AID 1347075. KB-3-1 viability, CellTiter-Glo ATP luminescence, 72 h. actives 1.4% (n = 400,000); further: on the % scale 0 is the no-effect control and ±100 the full control effect; nearly all actives have a fitted effect of over 60% in size
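Parental KB-3-1 adenocarcinoma cells in phenol-red-free DMEM with 10% FBS were pin-treated with compounds at several concentrations, incubated 72 h at 37 °C, and viability read by CellTiter-Glo luminescence; concentration-effect curves were fitted after normalization.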
* = called active by the depositor; i = inactive; ? = inconclusive; / = no result given; [ ] = remark or other dose. Shown are actives, neighbours in structure and some others; about 6.2% of the full set was active somewhere. The call rests on the fitted dose curve; in most records, active means well fitted curve in the direction sought with a large enough effect; inconclusive means small, poorly fitted or top-dose-only effect, or another doubt; inactive means no such curve, though single readings can be large; an effect the other way counts as inactive or inconclusive. Potency means the concentration at half of the fitted maximal effect.

SMILES	ATXN viability	HT1080-NT tox	ATXN2 expr inh	KB-V1 MDR tox	HT1080 IDH1KD tx	KB-3-1 cytotox
COC(=O)c1ccc(C(=O)OC)c(NC(=S)N2CCN(c3cccc(Cl)c3)CC2)c1	?	-3.8%	-8.2%	16.4µM*	-12.5%	i
COc1ccc(CN2C(=O)c3ccccc3C(/C=N\OCc3ccc(C)cc3)C2=O)cc1 (centres undefined)	i	-21.3%	-3.5%	?	-21.9%	20.6µM*
CCOC(=O)C1=C[C@@H](C(C)(C)C)N(S(=O)(=O)c2ccc(C)cc2)[C@H]1c1ccc(C)cc1	i	?	-6.3%	i	13µM*	i
FC(F)(F)c1ccc(CN2C[C@@H]3C(c4ccc(Cl)nc4)C4(c5cccnc5)CC3(C4)[C@H]2c2ccccc2)cc1 (some centres undefined)	?	?	-24.4%	?	?	14.6µM*
CNc1oc(-c2cccs2)nc1S(=O)(=O)c1ccccc1	i	-7.4%	-0.2%	?	-2.2%	i
Cc1ccc(S(=O)(=O)c2cn(CC(=O)Nc3ccc(F)cc3)c3cc4c(cc3c2=O)OCO4)cc1	i	/	6.9%	i	/	i
Cc1ccc(-n2ncc3c(NC4CCCCC4)ncnc32)cc1Cl	?	/	103.2%	i	/	i
COc1cc(CN2CCCC(CO)(Cc3cccc(Cl)c3)C2)cc2c1OCO2 (centres undefined)	i	?	-23.6%	i	16.4µM*	i
CSc1cccc(NC(=O)/C=C/c2cccc(Cl)c2)c1	?	-15.7%	23.8%	18.4µM*	-14.5%	?
CC1(c2cccc3ccccc23)OC(=O)c2ccccc21 (centres undefined)	i	-3.7%	9.2%	18.4µM*	?	?
CC1Oc2ccccc2N(CC(=O)NCCCN2CCOCC2)C1=O (centres undefined)	i	9.8%	-1.9%	i	8.1%	i
CN(CCO)C(=O)c1cn(C2CCN(Cc3c(F)cccc3Cl)CC2)nn1	i	/	/	/	/	/
COc1ccc2[nH]c(C)c(CCN(Cc3cccs3)C(=S)Nc3cccc(F)c3)c2c1	?	-7.7%	?	?	-20.6%	i
Cc1cc(C)c(S(=O)(=O)N2CCCOC2CNC(=O)C(=O)NCc2cccs2)c(C)c1 (centres undefined)	i	-0.7%	6.2%	18.4µM*	3.4%	i
CC(C)(C)NC(=O)Nc1nnc(-c2ccncc2)s1	/	/	/	i	/	?
CCCCC(=O)NC(=S)Nc1ccccc1N1CCCCC1	i	8.5%	6.0%	i	8.6%	i
Cc1nc(Nc2nc(CSc3nc4ccccc4[nH]3)cc(=O)[nH]2)nc2ccccc12	?	4.11µM*	-4.3%	i	4.61µM*	?
Cn1c(-c2ccc3ccccc3n2)[n+](C)c2ccccc21	i	?	21.3%	?	?	9.2µM*
O=C(N=Nc1c(O)[nH]c2ccccc12)c1cccc(S(=O)(=O)N2CCCCC2)c1	i	2.9%	0.0%	i	18.3%	i
N=c1n(CCN2CCOCC2)c2ccccc2n1CC(O)COc1ccccc1 (centres undefined)	i	-1.5%	-5.5%	i	-8.0%	i
COc1ccc(C2c3ccc4ccccc4c3Oc3ncn(CCCN(C)C)c(=N)c32)cc1 (centres undefined)	?	18.4µM*	?	?	?	?
Cc1cc(C(=O)N/N=C/c2cc(Br)ccc2OC(=O)c2ccccc2Cl)n[nH]1	/	?	?	?	20.6µM*	?
CNc1nc(N/N=C/c2cc3c(cc2[N+](=O)[O-])OCO3)nc(Nc2ccccc2)n1	28.2µM*	?	/	16.4µM*	?	i
O=C(CCCCCCCCC(=O)N1CCCCC1)N1CCCCC1	i	7.9%	-21.1%	2.31µM*	2.5%	?
COc1cc(NC(=O)CSc2nc3ncccc3o2)cc(OC)c1	i	/	8.2%	i	/	i
SMILES	ATXN viability	HT1080-NT tox	ATXN2 expr inh	KB-V1 MDR tox	HT1080 IDH1KD tx	KB-3-1 cytotox
CCC1CN(CC(=O)NC(c2ccccn2)C(F)(F)F)Cc2cc(OC)ccc2O1 (centres undefined)	i	/	/	/	/	/
CN(Cc1ccccc1)C(=O)c1ccc(Nc2nc(CN)cs2)nc1	?	-8.3%	-12.0%	i	1.9%	i
CNC(=O)[C@H](CC1=CN=C2C=CCC=C12)NC(=O)[C@@H](CC(=O)NO)CC(C)C	/	/	0.0172µM*	/	/	/
COc1ccc2nc(NC(=O)Nc3cccc4ccccc34)sc2c1	i	?	/	i	?	i
Cc1ccc(-c2csc(NC(=O)C3=COCCO3)n2)cc1	i	-0.1%	63.7%	i	-7.5%	i
CCOC(=O)N1CCN(C(=O)c2sc3nc(-c4ccc(F)cc4)cn3c2C)CC1	i	5.2%	-1.6%	7.31µM*	7.2%	i
O=C(Nc1ccncc1)C1CCN(S(=O)(=O)c2ccc(Cl)c(C(F)(F)F)c2)CC1	i	1.7%[9.24 µM]	-17.2%	?	-18.0%	5.8µM*
CN1CCN(c2ccc(NC(=O)c3ccc([N+](=O)[O-])o3)cc2Cl)CC1	20µM*	5.8µM*	-27.5%	?	11.6µM*	?
CCCCC(=O)NC(c1ccc(OC)cc1)c1ccc2cccnc2c1O (centres undefined)	?	?	/	i	?	?
Cc1[nH]n(-c2ccccc2)c(=O)c1C(=O)c1ccc([N+](=O)[O-])cc1	?	-13.8%	-31.1%	?	-10.8%	i
Cn1c(NCCN2CCCC2)nc2cc(-c3cccc(C(F)(F)F)c3)sc2c1=O	?	20.6µM*	?	i	?	i
CN(Cc1cnn(-c2ccccc2)c1)C(=O)c1cccc(S(=O)(=O)N(C)c2ccccc2)c1	?	-17.8%	/	?	-18.8%	i
Cc1ccc(-c2nonc2NC(=O)c2ccco2)cc1C	i	/	-10.9%	i	/	i
CCCC(=O)NC(c1ccc(N(C)C)cc1)c1ccc2cccnc2c1O (centres undefined)	i	?	?	i	?	?
Cc1ccc(NC(=O)CSc2ccc(-c3cccs3)nn2)cc1Cl	/	/	/	i	/	i
O=C(CCCOc1ccccc1)NC1CCCc2ccccc21 (centres undefined)	i	0.0%	-2.0%	18.4µM*	-3.5%	i
O=C(N/N=C/c1cccc([N+](=O)[O-])c1)c1ccc(COc2ccccc2-c2ccccc2)cc1	i	4.4%	1.7%	16.4µM*	-1.6%	?
CC(=O)c1ccc(Nc2nc(C(N)Cc3ccc(Cl)cc3)cs2)cc1 (centres undefined)	?	23.1µM*	?	i	?	?

Compound activity (PubChem BioAssay)
